Source: PubChem BioAssay (NCI)
The panel holds about 83,000 compounds, 20% with a hit somewhere; the sample as a whole holds those more often.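 Results are percent growth after 48 hours of single-concentration exposure. 100 means growth as in untreated cells, lower positive values show inhibition; negative values down to -100 show cell death.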 Unmarked numbers belong to inactive results. Calls of active or inactive are those of the source.

What follows are molecules tested on MCF7 breast (assay: NCI-60 one-dose screen, 48 h (100 = growth as untreated, 0 = no growth, -100 = all killed)). Details: 10 µM unless noted.
Protocol: Growth inhibition of the MCF7 human tumor cell line is measured as a screen for anti-cancer activity. Cells are grown in 96 well plates and exposed to the test compound for 48 hours. Compounds are tested at a single concentration, which is 10^-5 M for most compounds. The reported endpoint is percent growth (GI% or GIPRCNT), where numbers from 0 - 100% represent growth inhibition, and numbers from -100% - 0 represent cell death. For example, a value of 40 represents 60% growth inhibition. A value of 0 means no net growth occurred over the course of the experiment. A value of -40 indicates 40% of cells at the beginning of the experiment died by the end of the experiment. A value of -100 means all cells are dead at the end of the experiment.
NCI-60 Human Tumor Cell Lines Screen was performed using the standard one-dose NCI protocol, which is described in more detail at https://dtp.cancer.gov/discovery_development/nci-60/default.htm.
Compounds with GIPRCNT values below 10 were considered active. Activity score was based on GIPRCNT using the following formula: […]
Score is 0 for GIPRCNT values of 100 or above, 50 for GIPRCNT values of 0, and 100 for GIPRCNT values of -100.

Row | SMILES | growth
1 | CC(C)OP(=O)(OC(C)C)c1ncc(-c2ccc(C(F)(F)F)cc2)c(NC2CCCCCC2)n1 | 0.217% [33.3 µM] (active)
2 | Cc1ccc(S(=O)(=O)NCCN2c3nc4ccccc4cc3Sc3cc4ccccc4nc32)cc1 | 69%
3 | C[C@]12CC[C@H](O)CC1=CC[C@@H]1[C@@H]2CC[C@]2(C)C(c3cccnc3)=CC[C@@H]12 | 61.4%
4 | CCOC(=O)/C=C1/SC(=Nc2ccc(C#N)cc2)N(Cc2ccco2)C1=O | 12.6%
5 | O=C(Oc1ccccc1)C(Br)C(Br)c1ccccc1 (stereo not given) | 49.5%
6 | COc1cc(/C=C/C(=O)C(C(=O)/C=C/c2ccc(OC(=O)CCNc3nnc(C)s3)c(OC)c2)C(=O)CCNc2nnc(C)s2)ccc1OC(=O)CCNc1nnc(C)s1 | 8.2% (active)
7 | COc1ccc(NC(=O)c2ccc(-c3ccccc3)cc2)c(C(N)=O)c1 | 96.6%
8 | Nc1ccc2c(c1)C(=O)c1cc(Cl)c(Cl)cc1-2 | 69.2%
9 | CCOc1cc(CCNS(=O)(=O)c2ccc(C)cc2)c(C(C)=O)cc1OCC | 94.9% [100 µM]
10 | c1ccc(Nc2ccc(Nc3nc(-c4ccccc4)nc4ccccc34)cc2)cc1 | 80.6%
11 | NS(=O)(=O)c1cc(C2(O)NC(=O)c3ccccc32)ccc1Cl (stereo not given) | 102%
12 | NC(=O)c1cc(Cl)ccc1NC(=O)c1ccccc1-c1ccccc1 | 25.4%
13 | Cc1nn2c(/C=C3/C(=O)Nc4cc(Cl)ccc43)c(-c3ccccc3)nc2s1 | 21%
14 | Nc1nc2c(nnn2Cc2ccc(Cl)c(Cl)c2)c(=O)[nH]1 | 93.7%
15 | CCCCCCCCCCOC(C)=O | 93.6%
16 | COc1ccc2c(c1)[n+](=O)c(/C=C/C(=O)c1cc(OC)c(OC)c(OC)c1)c(C)n2[O-] | 18.1%
17 | COc1cc(/C=C2\SC(N3CCCCC3)=NC2=O)ccc1OCCCCCCOc1ccc(/C=C2\SC(N3CCCCC3)=NC2=O)cc1OC | 16.6%
18 | CCSc1nc(-c2cccs2)n2nc(-c3ccco3)cc2n1 | 32.9%
19 | C=CCN(/C=C/CN(CC=C)CC=C)CC=C | 97%
20 | COCCCNS(=O)(=O)c1ncnc2nc[nH]c12 | 112%

Row | SMILES | growth
21 | NC(=O)NS(=O)(=O)c1ccc(N2N=C(C(F)(F)F)CC2c2cc(C(F)(F)F)cc(C(F)(F)F)c2)cc1 (stereo not given) | 49.7%
22 | Cc1cc(Br)c(C)cc1Br | 98.2%
23 | O=C(O)c1ccc2cccnc2c1O | 10.8%
24 | Fc1ccc(-c2nn3c(-c4cc(C(F)(F)F)cc(C(F)(F)F)c4)nnc3s2)cc1 | 68.7%
25 | CCCCCCC(CC#N)(CCC)CCCC (stereo not given) | 96.1%
26 | OCCN1CCN(CCCN2c3ccccc3Sc3ccc(C(F)(F)F)cc32)CC1 | 18.3%
27 | O=C1c2cc3c(cc2-c2c1c1ccc(Cl)cc1c(=O)n2CCCNCCO)OCO3 | -73.1% (active)
28 | COc1ccc(C(=O)COc2cccc(/C=C3\CSc4ccc(Cl)cc4C3=O)c2)cc1 | -11.8% (active)
29 | Cc1ccc(C(=O)Cc2ccccc2)c(O)c1 | 99.9%
30 | NC(=N\N=C/Cc1ccccc1)/C(N)=N\N=C\Cc1ccccc1 | 101%
31 | N#Cc1c(-c2ccccc2)cc(-c2ccccc2)n(CCC(=O)O)c1=O | 35%
32 | CCCn1c(N)c(C(=O)CNc2ccc(I)cc2)c(=O)[nH]c1=O | 57.1%
33 | Cc1ccc(C2=NNC(c3sc(Cl)nc3Cl)C2)cc1 (stereo not given) | 65.9%
34 | COc1ccc(CNC(=O)c2c(C)n([O-])c3cc(F)c(F)cc3[n+]2=O)cc1 | 55.9%
35 | Clc1ccc(C2c3ccccc3-c3nccn32)c(Cl)c1 (stereo not given) | 80.5%
36 | O=C1CSC(c2ccccc2O)N1c1nnc(Cn2ccnc2)o1 (stereo not given) | 47.9%
37 | COc1ccc2cc(C3=CC(=O)CCC3)ccc2c1 | 110%
38 | CCOC1Oc2ccccc2C(=O)/C1=N/c1nccs1 (stereo not given) | 79.1%
39 | COc1ccc(OC)c2c1CCC1(C2)NC(=O)NC1=O (stereo not given) | 92.4%
40 | CCN(CC)CCSc1ncnc2c1cnn2-c1ccc(S(N)(=O)=O)cc1 | 83.1%
